Compound activity as filed in PubChem.
L3MBTL1 block: inhibitors of human L3MBTL1; Potency, µM (highest dose often 57.1 µM), most hits filed as inhibitors; actives 0.66% (n = 230,000); AlphaScreen L3MBTL1–H3K9me1 peptide binding; also: nearly all actives have a fitted effect of over 60% in size
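AlphaScreen assay: L3MBTL1 (50 nM final) was preincubated 30 min at room temperature with biotinylated H3(1-15)K9me1 peptide (75 nM final), then 30 min with library compounds; streptavidin donor and nickel chelate acceptor beads (10 ug/mL final) added, 30 min dark.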
BAZ2B block: blocks human BAZ2B | Q9UIF8 | AlphaScreen BAZ2B-H3K14Ac peptide displacement | Potency, µM (series often up to 114 µM), most hits filed as inhibitors | actives 4.4% (n = 360,000) | AID 504333; also: nearly all actives have a fitted effect of over 60% in size
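Compounds, titrated to a top concentration of 110 uM, were incubated 30 min at room temperature with preformed BAZ2B/acetyl-K14 H3 peptide complex (50 nM each). Proximity signal was measured by AlphaScreen after 20 min with beads.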
Sfp inh: blocks B. subtilis Sfp PPTase activity; Q9F4F7; Biochemical Sfp PPTase activity, qHTS; Potency, µM, usual class: inhibitors; actives 3.5% (n = 310,000);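 also: the enzyme is Sfp with the accession as filed and its product quenches rhodamine fluorescence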
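Sfp 15 nM + cpd, 15 min RT; start w/ rhodamine-CoA 5 uM, BHQ-2-YbbR 12.5 uM (final); 50 mM Hepes pH 7.6, 10 mM MgCl2, 0.01% NP-40, 0.01% BSA; read 525/598 nm at 0 and 30 min.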
G9a inh: blocks human histone lysine methyltransferase G9a. Q96KQ7. Potency, µM (top dose mostly 102 µM), usual class: inhibitors. G9a H3K9 monomethylation, AlphaScreen, 2 h. actives 8.8% (n = 350,000); also: nearly all actives have a fitted effect of over 75% in size
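G9a (20 nM) preincubated 15 min RT with compounds, then 500 nM biotinylated H3K9 peptide and 20 uM SAM added; 2 h RT reaction. Monomethyl-H3K9 product detected by AlphaScreen with anti-H3K9me1 antibody, streptavidin donor and anti-rabbit IgG acceptor beads.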
HP1b binding inh: HP1-beta chromodomain-methylated histone interaction inhibition; actives 0.56% (n = 390,000); AlphaScreen HP1-beta / biotin-H3K9me3 peptide binding; Potency, µM (titrated, usually from 114 µM), usual class: inhibitors; also: nearly all actives have a fitted effect of over 70% in size
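Compound inhibition of the preformed complex between 50 nM HP1-beta and 50 nM biotinylated H3K9me3 peptide was read by AlphaScreen. Buffer was PBS pH 7.4 with 0.01% Tween-20. Incubations ran 30 min at room temperature, with 10 ug/mL donor/acceptor beads.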
JMJD2A Tudor inh: JMJD2A Tudor domain (human) inhibition; AlphaScreen JMJD2A-Tudor / H3K4me3 peptide binding; Potency, µM (highest dose often 114 µM), hits mostly inhibitors; actives 4.4% (n = 390,000); also: nearly all actives have a fitted effect of over 50% in size
Numbers stand for hits; – = inactive; ? = inconclusive; · = no result given; [ ] = remark or other dose. Most compounds without a hit are left out; they make up all but 12% or so of the library. Calls follow the shape of the dose curve; as a rule, active = well fitted curve in the direction sought with a large enough effect; inconclusive = small, poorly fitted or top-dose-only effect, or another doubt; inactive = no such curve, though single readings can be large; an effect the other way counts as inactive or inconclusive.

SMILES	L3MBTL1 block	BAZ2B block	Sfp inh	G9a inh	HP1b binding inh	JMJD2A Tudor inh
CCN(CC)CCCNC(=O)Cc1csc2nc(-c3ccc(Cl)cc3)cn12	·	?	·	–	–	–
Cc1cc(NC(=O)CN2CCCC(C)C2)no1 (configuration not stated)	?	–	–	·	50µM	2.8µM
O=C(NCc1ccco1)/C(=C/c1ccco1)NC(=O)c1ccco1	·	–	–	39.8µM	–	–
COc1ccc(-c2nn(C)c3sc(C(=O)Nc4cccc(F)c4)cc23)cc1OC	·	–	·	–	–	–
O=C(O)C1Nc2ccc(Br)cc2C2C=CCC12 (configuration not stated)	·	3.2µM	?	1.8µM	18µM	20µM
Cc1ccc(O)c(Nc2nc(-c3ccccc3)nc3ccccc23)c1	–[2.29 µM]	–	–	–[0.501 µM]	–	–
COc1cc(C(=O)NC(=S)Nc2ccc([N+](=O)[O-])cc2)cc(OC)c1OC	–	–	45µM	?	–	?
C=CCNC(=S)Nc1ccc(C(N)=O)cc1	–	–	–	?	–	–
COc1cccc(N2CCN(C(=O)C3CCN(S(=O)(=O)c4cn(C)cn4)CC3)CC2)c1	·	–	·	–	–	–
Cc1cccc2sc(N(CCCN(C)C)C(=O)c3ccc(Cl)s3)nc12	·	–	?	–	–	?
Oc1ccccc1Nc1nc(NCc2ccccc2)c2ccccc2n1	–	25.1µM	28.2µM	·	–	?
CCc1cccc(C)c1NC(=O)C1CCN(c2nnc(C)c3c(C)n(-c4ccccc4)nc23)CC1	·	–	·	–	–	–
C/C(=N\Nc1ccc(F)cc1F)c1ccc(N2CCOCC2)cc1	–	–	–	7.9µM	–	?
CCOC(=O)CN1C(=O)S/C(=C/c2ccc(OCc3ccc(C(=O)O)cc3)cc2)C1=O	·	50µM	–	–[2.33 µM]	–	?
CCc1ccc(OCC(=O)N(Cc2ccc(Cl)cc2)C2CCS(=O)(=O)C2)cc1 (configuration not stated)	·	–	·	–	–	–
CCC1(c2ccccc2)NC(=S)N(c2ccc(C)c(C)c2)N1 (configuration not stated)	–	?	8.91µM	7.94µM	–	?
CC(C)c1nnc(NC(=O)CN2C(=O)c3ccccc3C2=O)s1	–	–	–	·	–	–
O=S(=O)(c1ccc2c(Cl)cccc2c1)N1CCN(c2nc(-c3cccs3)nc3ccccc23)CC1	·	·	·	·	–	–
Cc1ccc(C)c2[nH]c(=O)c(C(c3nnnn3CCc3ccccc3)N3CCOCC3)cc12 (configuration not stated)	–	–	–	–	–	–
c1cncc(-c2nccc(NCc3cccs3)n2)c1	·	·	–	–[0.501 µM]	·	·
CCCN(CCC)CCNC(=O)Cn1ncc2c([nH]c3ccc(C)cc32)c1=O	·	–	·	–	–	–
CC(C)Cn1c(N)c(C(=O)COC(=O)c2cc(-c3ccccc3)nc3ccccc23)c(=O)n(C)c1=O	–	–	–	?	–	–
CCCn1c(-c2ccc(F)cc2)nc2c(N3CCN(Cc4nc(OC)cc(OC)n4)CC3)nc(C)nc21	·	·	–	·	·	·
COc1ccc2[nH]c3c(Cl)ncnc3c2c1	–	–	–	–	–	–
Cc1sc2nc3ccc(N4CCCC4)nn3c(=O)c2c1C	–	–	25.1µM	35.5µM	–	–
SMILES	L3MBTL1 block	BAZ2B block	Sfp inh	G9a inh	HP1b binding inh	JMJD2A Tudor inh
CCCCc1cc(=O)oc2cc(C)c(CN3CCCC3)c(O)c12	?	44.7µM	–	–[12.7 µM]	–	50.1µM
Cc1ccc(NS(=O)(=O)c2cccc3nsnc23)cc1C	·	?	–	–	–	–
CCOc1ccc(CCNC(=O)CCN2N=C(c3ccc(OC)cc3)CCC2=O)cc1OCC	·	–	·	–	–	–
Cn1cc(S(=O)(=O)N2CCCCCC2)cc1C(=O)Nc1ccc(Cl)c(C(F)(F)F)c1	·	?	·	–	–	–
COc1ccc(-n2cc(-c3ccccc3)[nH]c2=S)c(OC)c1	·	?	?	?	–	?
COc1ccc(CCN2CC(C(=O)N(C)Cc3ccc(C)o3)CCC2=O)cc1 (configuration not stated)	·	–	22.4µM	?	–	–
O=[N+]([O-])c1ccc(Cl)cc1CN1CCCCCC1	–	?	–	22.4µM	?	20µM
Cc1c(Cl)cccc1N1C(N)=C(C#N)C(c2cc(CN3CCOCC3)cs2)C2=C1CCCC2=O (configuration not stated)	·	–	·	–	–	–
N#CCSc1nnc(-c2ccc(S(=O)(=O)N3CCOCC3)cc2)n1CC1CCCO1 (configuration not stated)	–	–	–	–	–	89µM
CN(C)/C=C1\C(=O)ON=C1c1ccccc1	–	–	–	?	–	–
CC(C)CCOc1ccc(/C=N/N2C(=O)CSC2=S)cc1	·	–	–	–	–	–
COc1ccc(NC(=O)C(=O)NNC(=O)COc2ccc(Cl)cc2)c(OC)c1	·	–	–	–	–	–
Cc1ccc(-c2noc(-c3ccccc3NC(=O)C3CC(=O)N(c4ccc(C)cc4)C3)n2)cc1 (configuration not stated)	·	–	·	–	–	–
O=C1SC(Nc2ccc(Cl)cc2)C(=O)N1Cc1ccccc1 (configuration not stated)	·	–	·	–	–	–
Cc1sc2ncnc(N/N=C/c3ccc(O)cc3)c2c1C	–	–	–	–	–	–
CCOc1ccc(C(=O)Nc2ccc(-c3nc4ccccc4[nH]3)cc2)cc1[N+](=O)[O-]	–	–	–	–	–	79µM
Cc1cn[nH]c1	–	–	–	19µM	–	?
CCC(C)NC(=O)C1CCN(S(=O)(=O)c2ccc3nc4c(c(C(=O)O)c3c2)CCCCC4)CC1 (configuration not stated)	·	–	–	?	–	–
Cc1ccc(C)c(NC(=S)NCCc2c[nH]c3ccccc23)c1	–	44.7µM	–	?	?	?
CCOc1ccc(-c2n[nH]c(C(=O)NN)c2C)cc1	–	–	–	–	–	–
COc1ccc(N(C(=O)c2ccc(Cl)cc2)S(=O)(=O)c2ccc(C)cc2)cc1	·	–	·	–	–	–
CCCCCCC(=O)Nc1nc(C)c(-c2csc(Nc3cc(OC)ccc3OC)n2)s1	–	?	–	?	–	50.1µM
CCN(c1cccc(C)c1)S(=O)(=O)c1cc(Br)cc2c1N(C(C)=O)C(C)C2 (configuration not stated)	·	–	·	–	–	–
Cc1sc2ncnc(N/N=C/c3ccccc3O)c2c1C	?	35.5µM	–	–	–	?
CCOc1ccccc1N1C(=O)CC(Nc2ccc(N3CCOCC3)cc2)C1=O (configuration not stated)	28.2µM	?	–	?	?	?
CC(=O)c1ccc(N2CCN(C(=S)NCc3ccco3)CC2)cc1	–	–	–	56.2µM	–	–
Cc1c(I)c(=O)n(-c2ccccc2)n1C	·	·	–	–	·	·
C=CCn1c(-c2cccc([N+](=O)[O-])c2)n[nH]c1=S	·	–	?	12.6µM	–	5.62µM
O=S(=O)(NCc1nc2cccnc2n1Cc1ccccc1Cl)c1ccc(F)c(Cl)c1	·	–	·	–	–	–
Cc1cc(NC(=O)CN2CCN(c3cccc(Cl)c3)CC2)no1	–	–	–	–	–	–
